Measured values published in PubChem BioAssay (NCI).
About 83,000 compounds went through this panel and 20% of them were active in at least one assay; those are over-represented in the sample as a whole.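 Activity criterion: percent growth below 10, measured after cells in 96-well plates were exposed to a single compound concentration for 48 hours.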 Active and inactive are the calls of the source.

Each compound was assayed on NCI-H322M lung (assay: NCI-60 one-dose screen, 48 h (100 = growth as untreated, 0 = no growth, -100 = all killed)). Conditions: 10 µM unless noted.

Row | Structure (SMILES) | growth
1 | CCOC(=O)c1ccccc1NC(c1ccccc1)c1ccc2cccnc2c1O (configuration not stated) | 42.5% (inactive)
2 | O=S(=O)(NCCCNc1nccc(-c2c(-c3ccc(O)cc3)nc3sccn23)n1)c1ccc(F)cc1 | 17.6% (inactive)
3 | C=CCc1cc(Cl)cc2c(OC(C)=O)c(C(C)=O)c(-c3ccccc3)nc12 | 106% (inactive)
4 | NC(=O)c1cccc(N2Cc3ccccc3OC3=C2C(=O)c2c(O)ccc(O)c2C3=O)c1 | 25.5% (inactive)
5 | Cc1cccc(NC(=O)c2sc3nc4c(cc3c2N)CCC4)c1C | 40.1% (inactive)
6 | COc1ccc(/C=C2\CCCC3=C2NC(C)=NC3c2ccc(OC)c(OC)c2)cc1OC (configuration not stated) | 47.4% (inactive)
7 | COc1cc(NS(C)(=O)=O)ccc1Nc1c2ccc([N+](=O)[O-])cc2nc2c(C)cccc12 | 39.6% (inactive)
8 | CC/C=C\C[C@H](O)C/C=C1/C(=O)C(Cl)=C[C@@H]1C/C=C\CCCC(=O)O | 94.5% (inactive)
9 | CCC(=O)Oc1cc(/C=C/C(=O)O[C@H]2C[C@H]3CN4CCc5c([nH]c6cc(OC)ccc56)[C@@H]4C[C@@H]3[C@@H](C(=O)OC)[C@@H]2OC)ccc1OC | 122% (inactive)
10 | Nc1ccccc1C#C/C=C\C#Cc1cccc(O)c1 | 93.6% (inactive)
11 | O=C(CSc1nc(-c2ccc(Cl)cc2)cn1-c1ccc(Cl)cc1)c1ccc(Br)cc1 | 94.2% (inactive)
12 | COC(=O)CCCCCN=Cc1c(O)c(O)c(C(C)C)c2cc(C)c(-c3c(C)cc4c(C(C)C)c(O)c(O)c(C=NCCCCCC(=O)OC)c4c3O)c(O)c12 | 32% (inactive)
13 | C=CCOc1cccc(/C=C/C(=O)c2sc(Nc3cccnc3)nc2C)c1 | 77.6% (inactive)
14 | CC(=O)Nc1nc(C(=O)N2N=C(C)/C(=C/c3cccs3)C2=O)cs1 | 95.4% (inactive)
15 | COc1cc(C2C=C(C)N=C3SC(C)=NN32)cc(OC)c1OC (configuration not stated) | 116% (inactive)
16 | COc1cc(C2C=C(C)N=C3SC=CN32)cc(OC)c1OC (configuration not stated) | 105% (inactive)
17 | CC/C=C\C/C=C\C[C@H]1C/C=C2/C(=O)C=C[C@H]2C/C=C\CCC(=O)O1 | 53.1% (inactive)
18 | COc1ccc(C2=NN(c3ccc(S(N)(=O)=O)cc3)C(c3cn(-c4ccccc4)nc3-c3ccc(Cl)cc3)C2)cc1 (configuration not stated) | 94.4% (inactive)
19 | O=C(CCCn1c2c(sc3ccccc32)c(=O)n2nnc(-c3ccccc3)c12)NCCc1cnc[nH]1 | -34.1% (active)

Row | Structure (SMILES) | growth
20 | CCOC(=O)C1=C(CSC(=S)N(C2CCCCC2)C2CCCCC2)N(C)C(=O)NC1c1ccccc1 (configuration not stated) | 91.9% (inactive)
21 | COc1cccc(-c2nc3sccn3c2-c2ccnc(NCCNS(=O)(=O)c3ccccc3)n2)c1 | 81.7% (inactive)
22 | COC(=O)c1ccc2nc(-c3cc4ccccc4n3C)n(CCCCOc3cc4c(cc3OC)C(=O)N3CCC[C@H]3C=N4)c2c1 | -38.1% (active)
23 | CCn1cc(C(=O)O)c(=O)c2cc(F)c(N3CCN(S(=O)(=O)c4ccc(Cl)cc4Cl)CC3)cc21 | -5.57% (active)
24 | CN(C)c1nc(N)c(N=O)c(N)n1 | 111% (inactive)
25 | COc1cc(C(=O)/C=C/c2cc(C(=O)c3cc(OC)c(OC)c(OC)c3)ccc2OC)ccc1N | 7.82% (active)
26 | COc1ccc(C2CC(c3cccs3)=NN2c2ccc(S(=O)(=O)NC(=O)Nc3ccc(C)cc3)cc2)cc1 (configuration not stated) | 104% (inactive)
27 | COc1cccc(/C=C2\SC(N3CCN(c4ccccn4)CC3)=NC2=O)c1 | 88.8% (inactive)
28 | Nc1nc(N)c2nc(CNc3ccc(C(=O)CC(CCC(=O)O)C(=O)O)cc3)cnc2n1 (configuration not stated) | 47.5% (inactive)
29 | Cc1ccc2nc(SCn3nnc4ccccc4c3=O)[nH]c2c1 | 135% (inactive)
30 | O=C1Nc2cc(Cl)ccc2Oc2cc(Oc3ccccc3)ccc21 | 76.2% (inactive)
31 | OC1CC2c3ccccc3C1c1ccccc12 (configuration not stated) | 114% (inactive)
32 | N#Cc1ncc(-c2ccc(F)c(F)c2F)c(NC2CCCCCC2)n1 | 85.7% (inactive)
33 | CC(C)(C)c1ccc(S(=O)(=O)Oc2ccc3c4c(c(=O)oc3c2)CCCCC4)cc1 | 85.9% (inactive)
34 | CC(Cc1nnc(SCC(=O)Nc2ccc(I)cc2)n1N)c1ccccc1 (configuration not stated) | 95.7% (inactive)
35 | CCN(Cc1ccc(CN(CC)C(=O)C(Cl)(Cl)Cl)cc1)C(=O)C(Cl)(Cl)Cl | 118% (inactive)
36 | NC(=O)NC(=O)/C=C/C(=O)OCCCl | 105% (inactive)
37 | CC(=O)OCC1OC(OCC2OC(OC(C)=O)C(OC(C)=O)C(OC(C)=O)C2OC(C)=O)C(OC(C)=O)C(OC(C)=O)C1OC(C)=O (configuration not stated) | 101% (inactive)
38 | O=C1c2ccccc2C(=O)c2c1oc1oc3c(c(=O)c21)c(=O)n(-c1ccccc1)c1ccccc31 | 63.5% (inactive)

What follows are compounds tested on HOP-62 NSCLC in the same assay as above. Conditions: 10 µM unless noted.

Row | Structure (SMILES) | growth
39 | COC(=O)CCCCCN=Cc1c(O)c(O)c(C(C)C)c2cc(C)c(-c3c(C)cc4c(C(C)C)c(O)c(O)c(C=NCCCCCC(=O)OC)c4c3O)c(O)c12 | 18.8% (inactive)
40 | CC/C=C\C/C=C\C[C@H]1C/C=C2/C(=O)C=C[C@H]2C/C=C\CCC(=O)O1 | -23.6% (active)
41 | O=C(CCCn1c2c(sc3ccccc32)c(=O)n2nnc(-c3ccccc3)c12)NCCc1cnc[nH]1 | -7.01% (active)
42 | CCn1cc(C(=O)O)c(=O)c2cc(F)c(N3CCN(S(=O)(=O)c4ccc(Cl)cc4Cl)CC3)cc21 | 19.5% (inactive)
